The record followed here is PubChem BioAssay (EPA / NIEHS).

The structures appear in SMILES notation. Active and inactive are the calls of the source. The calls were made as follows: active = hit-call score of the fitted dose curve at least 0.9, where 1 is the maximum; inactive = score below 0.9.

Sequence of Signal transducer and activator of transcription 3 (Homo sapiens) (P40763 whole entry, looked up): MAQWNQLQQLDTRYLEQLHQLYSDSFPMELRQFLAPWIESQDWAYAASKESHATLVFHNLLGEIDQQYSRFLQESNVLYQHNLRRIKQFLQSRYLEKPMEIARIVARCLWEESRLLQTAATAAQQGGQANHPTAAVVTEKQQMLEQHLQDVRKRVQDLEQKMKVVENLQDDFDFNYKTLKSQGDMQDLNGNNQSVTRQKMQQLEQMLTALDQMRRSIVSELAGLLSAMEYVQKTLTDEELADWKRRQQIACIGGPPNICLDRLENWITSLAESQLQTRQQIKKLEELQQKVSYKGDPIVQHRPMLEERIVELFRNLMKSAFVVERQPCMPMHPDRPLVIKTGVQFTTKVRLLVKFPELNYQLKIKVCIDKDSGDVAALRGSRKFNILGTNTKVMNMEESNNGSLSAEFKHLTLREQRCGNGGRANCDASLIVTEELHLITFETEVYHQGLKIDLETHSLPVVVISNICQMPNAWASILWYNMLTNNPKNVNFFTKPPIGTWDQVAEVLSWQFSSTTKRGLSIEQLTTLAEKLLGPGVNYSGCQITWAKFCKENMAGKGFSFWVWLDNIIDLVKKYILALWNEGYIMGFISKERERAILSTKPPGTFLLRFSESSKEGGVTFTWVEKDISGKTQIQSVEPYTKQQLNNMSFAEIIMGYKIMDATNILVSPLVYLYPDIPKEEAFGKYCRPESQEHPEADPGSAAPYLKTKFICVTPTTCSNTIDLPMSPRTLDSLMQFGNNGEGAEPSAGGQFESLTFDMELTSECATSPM

Read-out in one assay: succinate dehydrogenase complex iron sulfur subunit B (SDHB), SDHB (gene 6390)
Put plainly: LTEA_HepaRG_SDHB: Life Technologies and Expression Analysis (LTEA) Assay for succinate dehydrogenase complex iron sulfur subunit B (SDHB) using HepaRG (AID 2283528). The following applies: mRNA level, 48 h; actives raise or lower the signal. Summed up:
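A human HepaRG culture in serum-free induction medium received test chemicals for 48 h over an eight-point range capped at 100 uM. SDHB expression change was quantified by qRT-PCR.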
Regarding `Cc1cn([C@H]2C=C[C@@H](CO)O2)c(=O)[nH]c1=O`, the call was inactive. On the same count and under the same terms, the value for `O=C1c2c(O)cccc2Cc2cccc(O)c21` was “inactive”. With `CC(C)NCC(O)c1ccc(O)c(O)c1` (centres undefined), the compound was called inactive. The same measure, in the same setting: next, `CC(=O)O`: “inactive”; `COc1ccc(OC(F)(F)F)cc1CN[C@H]1CCCN[C@H]1c1ccccc1`: “inactive”; `CN(C)C(=O)NC1(c2ccccc2)CCN(CC[C@@]2(c3ccc(F)c(F)c3)CN(C(=O)c3ccccc3)CCO2)CC1`: “inactive”. Still for that read-out and setting: the value for `CCCCCCCCCCCCCCOS(=O)(=O)O` was “inactive”; that for `CC(=O)CC(c1ccccc1)c1c(O)c2ccccc2oc1=O` (centres undefined) was “inactive”.

In the case of `NC1CCCCC1`, the call was inactive.

Read-out in a further assay: Signal transducer and activator of transcription 3 (Homo sapiens) (UniProt P40763)
The experiment in a line: LTEA_HepaRG_STAT3: Life Technologies and Expression Analysis (LTEA) Assay for Signal transducer and activator of transcription (STAT3) using HepaRG (AID 2283529). As to conditions: mRNA level, 48 h; actives raise or lower the signal. Summed up: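 HepaRG, 48 h exposure, 8-pt half-log series (top 100 uM), 0.5% DMSO vehicle, duplicates. Readout: STAT3 transcript by Fluidigm qRT-PCR, housekeeping-normalized; bidirectional fit vs DMSO baseline.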
For `S=c1[nH]c2ccccc2s1`, the outcome was inactive.

Turning to `Oc1ccccc1O`, the outcome was inactive. On the same count and under the same terms, the value for `CCc1cc(C2=C(C(=O)O)N(c3ccccc3C(F)(F)F)S(=O)(=O)c3ccccc32)cc2c1OCO2` was “inactive”. With `CC(C)(C)c1ccccc1`, the outcome was inactive.

Take `COc1ccc(C(=O)Nc2nc3ccccc3c(NCc3ccccc3)c2C#N)cc1`: the compound was classed as inactive. Same read-out and setting: the value for `CCCC[C@H]1CN(CC2CCOCC2)C(=O)OC12CCN(C1(C)CCN(C(=O)c3c(C)ncnc3C)CC1)CC2` was “inactive”. In the case of `O=C1NC(=O)C(c2ccccc2)(c2ccccc2)N1`, the call was inactive. With `CCc1nc(N)nc(N)c1-c1ccc(Cl)cc1`, the call was inactive. The same measure, in the same setting: next, `O=C1O[C@H]([C@H](O)CO)C(O)=C1O`: “inactive”; `O=C(Oc1ccccc1)c1cccc(C(=O)Oc2ccccc2)c1`: “inactive”; `O=C(NS(=O)(=O)/C=C/c1cccs1)c1ccc(F)cc1Br`: “inactive”. On the same count and under the same terms, the value for `Nc1nc(=S)c2[nH]cnc2[nH]1` was “inactive”; that for `CC(N)=O` was “inactive”.

With `COC(=O)[C@H]1[C@H]2C[C@@H]3c4[nH]c5cc(OC)ccc5c4CCN3C[C@H]2C[C@@H](OC(=O)c2cc(OC)c(OC)c(OC)c2)[C@@H]1OC`, the result was inactive. Consider `CCCCCCCCCC[N+](C)(C)[O-]`, for which the call was inactive. As for `CC(COCC(C)OC(=O)c1ccccc1)OC(=O)c1ccccc1` (centres undefined), the compound was called inactive. Regarding `C/C=C/C=C/C(=O)O`, the compound was called inactive.

With `CC(C)c1cccc(C(C)C)c1NC(=O)NS(=O)(=O)c1cc(C(C)(C)O)co1`, the outcome was inactive. Take `NC(=Nc1ccccc1)Nc1ccccc1`: the compound was classed as inactive. Still for that read-out and setting: next, `CC(C)(O)c1ccc(CNC(=O)c2cccnc2Oc2ccc(F)cc2)cc1`: “inactive”; `O=Cc1ccccc1C=O`: “inactive”; `Cc1cn([C@H]2C=C[C@@H](CO)O2)c(=O)[nH]c1=O`: “inactive”. Still for that read-out and setting: next, `O=C1c2c(O)cccc2Cc2cccc(O)c21`: “inactive”; `CC(C)NCC(O)c1ccc(O)c(O)c1` (centres undefined): “inactive”; `CC(=O)O`: “inactive”. For `COc1ccc(OC(F)(F)F)cc1CN[C@H]1CCCN[C@H]1c1ccccc1`, the half-maximal activity concentration (AC50) was 73.4 µM (active). Regarding `CN(C)C(=O)NC1(c2ccccc2)CCN(CC[C@@]2(c3ccc(F)c(F)c3)CN(C(=O)c3ccccc3)CCO2)CC1`, the result was inactive. Still for that read-out and setting: next, `CCCCCCCCCCCCCCOS(=O)(=O)O`: “inactive”; `CC(=O)CC(c1ccccc1)c1c(O)c2ccccc2oc1=O` (centres undefined): “inactive”. On the same count and under the same terms, the value for `NC1CCCCC1` was “inactive”.

What is called AC50 is the concentration giving half of the maximal activity seen.
